aSyn 5UTR act: Activators via SNCA 5'UTR binding, MLPCN. 300,000 tested, 7.1% active. activity score, % (tested at 7.5 µM), hits read low. alpha-synuclein 5'UTR reporter, activators screen; in the data active = activity score below about -60%
Active calls of the source: *. A selection follows.

SMILES	aSyn 5UTR act
C=CCNc1nc(N)c(C(=O)Nc2cc(C)on2)s1	-111.1*
O=C(Nc1ccc(F)cc1F)c1cc(-c2ccc3c(c2)OCO3)on1	-110.5*
Cc1ccc(O)c(N/C=C/C(=O)c2ccc(F)cc2)c1	-259.2*
COC(=O)C(C)N1C(=O)S/C(=C\c2ccc(-c3ccc(C(=O)O)cc3C)o2)C1=O (stereo not given)	-136.7*
COC(=O)C1C(=O)c2c([nH]c(C(=O)OC3CCCCC3)c2C)CC1C (stereo not given)	-178.3*
Cc1ccc(C2=NN(C(=S)Nc3ccccc3)C(c3ccco3)C2)cc1 (stereo not given)	-177.9*
O=C(NC(=S)Nc1ccc(N2CCCCC2)cc1)c1ccco1	-181.6*
CCOc1ccc(CCNC(=O)COC(=O)c2cccc(N(C)C)c2)cc1OCC	-89.9*
CS(=O)(=O)n1nc(-c2ccc(Cl)cc2)nc1SCc1ccccc1	-111.7*
Cc1ccc(C(=O)NNC(=O)c2ccco2)cc1	-69.2*
O=C(c1cc2cc(Br)ccc2o1)N1CCOCC1	-84.9*
C(=C\c1nc(-c2ccncc2)no1)/c1ccccc1	-131.8*
CCOC(=O)c1[nH]c(C)c(C(=O)c2cc(F)ccc2F)c1C	73.9
O=C(NCCc1ccccc1)c1cccs1	-93.9*
CCOc1ccc(OCc2ccc(C(=O)Nc3cccnc3)o2)cc1	-81.2*
CCC(=O)c1ccc(SC(=O)N(C)C)cc1O	-67.6*
CN(C)S(=O)(=O)c1ccc(C(=O)NCCOc2ccc(F)cc2)cc1	-99.1*
COc1ccc(-c2coc3cc(O)cc(O)c3c2=O)cc1	-114.6*
CCOC(=O)c1ccc(-c2nnc(-c3ccc(Cl)cc3Cl)o2)cc1	-206.5*
COc1ccc(/C=N/NC(=O)c2cccs2)c2ccccc12	-61.6*
Cc1ccc(NC(=O)COc2ccccc2C(=O)Nc2ccccc2)cc1Cl	-82.0*
Nc1n[nH]c2ccccc12	-61.6*
O=C(NC1=NCCS1)c1cc(-c2ccc(-c3ccccc3)cc2)nc2ccccc12	-88.2*
N#Cc1cc2c(nc1SCc1ccncc1)CCC2	-95.1*
Cc1cccc(NC(=O)c2ccc(OCC3CCCO3)cc2)c1C (stereo not given)	-69.7*
SMILES	aSyn 5UTR act
Cc1ccc(NC(=O)Nc2ncccc2C)cc1	-162.9*
Cc1cc2oc3ccc(NCCCn4ccnc4)cc3c(=O)c2cc1C	-85.9*
Cc1ccn2cc(C(=O)Nc3nnc(C)s3)nc2c1	-110.9*
Cn1nccc1C(=O)OCC(=O)Nc1nc(-c2ccccc2)cs1	-126.1*
c1ccc(Nc2ncnc3c2oc2ccccc23)cc1	-139.1*
COc1ccc(-c2oc3ccc(N4CCOCC4)cc3c2C#CC2(O)CCCCC2)cc1	-117.8*
CC(C)(C)c1ccc(C(=O)c2cn[nH]c2-c2ccccc2O)cc1	-133.5*
Cc1cc2nc3ccc(=[N+](C)C)cc-3sc2cc1N	91.2
CCc1cc2c(=O)n(-c3ccc(C)cc3)cnc2s1	-148.5*
CC(C)Oc1ccccc1C1CC(=O)Nc2cc3c(cc21)OCO3 (stereo not given)	90.6
Cc1ccc(C(=O)Nc2ccc(N3CCOCC3)nc2)cc1	-71.3*
CN(C)/C=C/C(=O)c1ccc(Oc2ccccc2)cc1	-136.4*
COc1ccc(CNC(=O)c2ccc(C(C)(C)C)cc2)cc1	-126.5*
Cc1[nH]c2ccccc2c1C(=O)CSc1nc2ccccc2[nH]1	-100.0*
Cn1c(NCc2ccco2)nc2ccccc21	-102.0*
COc1ccc(N=C2NC(=O)/C(=C/c3ccco3)S2)cc1	-127.0*
CN(C)c1ccc(/C=N/NC(=O)c2ccccc2)cc1	-120.0*
Cc1ccc(C(=O)Nc2ccc([N+](=O)[O-])cn2)o1	-93.3*
Cc1ccc(S(=O)(=O)N/N=c2\sc3ccccc3n2C)cc1	-115.2*
Oc1c(C=Nc2ccc(Cl)cn2)sc2ccccc12	-180.0*
CC1CCC(NC(=O)c2cccc(S(=O)(=O)N3CCN(c4ccc(F)cc4)CC3)c2)CC1 (stereo not given)	-72.1*
Fc1ccccc1NC(=S)Nc1ccc(Br)cc1	-73.6*
CC(C)(C)c1ccc(Cn2c(=N)n(CC(O)c3ccco3)c3ccccc32)cc1 (stereo not given)	101.2
COc1ccc(C2=NN(C(=O)CN3CCOCC3)C(c3nc4ccccc4[nH]3)C2)cc1 (stereo not given)	-72.4*
COc1ccc2nc(Nc3nc(C)c(C(C)=O)s3)sc2c1	-186.3*
SMILES	aSyn 5UTR act
CC(=O)Nc1ccc(/C=C/c2nc3ccccc3o2)cc1	-127.8*
Cc1noc(C(=O)Nc2ccc3c(c2)OCO3)c1Cl	-205.2*
Cc1ccc(CC(=O)Nc2ncc([N+](=O)[O-])s2)cc1	-136.3*
COc1ccc(NC(=O)/C(C#N)=C\c2ccc(N3CCOCC3)o2)cc1	-95.4*
COc1ccc(-c2cc3cc(OC)c(OC)cc3c(C)n2)cc1	-105.4*
COC(=O)c1ccc(N=NN2CCCCCC2)cc1	-134.1*
CC(=O)Nc1ccccc1OCC(=O)c1ccc2c(c1)OCO2	-98.8*
Cc1ccc(C(=O)Nc2cccc(C(F)(F)F)c2)cc1NC(=O)c1cnnc2ccccc12	64.2
Cc1ccc(-c2cc(C(=O)N3CCCC3)no2)cc1	53.4
Cc1c(Cl)ccc2sc(NC(=O)C3CC3)nc12	-84.7*
Cc1ccc(NC(=O)c2ccc3c(c2)OCO3)cc1Cl	-122.8*
CCCc1noc(-c2ccc(-c3ccccc3)cc2)n1	-112.2*
CC(=O)Nc1ccc(C(=O)Cn2nnc3ccccc3c2=O)cc1	-65.7*
O=C(CCS(=O)(=O)c1ccccc1)NC12CC3CC(CC(C3)C1)C2	-179.3*
C=CCNC(=S)NNC(=O)COc1ccc2cc(Br)ccc2c1	-156.9*
Cc1cc(N2CCOCC2)nc2ccc(Cl)cc12	-111.0*
Cc1ccc(-c2nnc(-c3ccc4c(c3)OCO4)o2)cc1	-116.1*
O=C(N/N=C/c1cc([N+](=O)[O-])ccc1Cl)c1cnccn1	81.1
O=C(N/N=C/c1sc2ccccc2c1O)c1cccc2ccccc12	91.6
CNC(=O)/C(C#N)=C/c1ccc(-c2ccc(Cl)cc2)o1	-125.0*
Cc1cc(NC(=O)c2ccc([N+](=O)[O-])o2)ccc1NC(=O)c1ccco1	-110.4*
C=CCn1c(SCc2cc(C(C)=O)ccc2OCC)nc2ccccc2c1=O	104.0
Cn1cc(Cl)c(C(=O)OCC(=O)Nc2nc(-c3ccc(Br)cc3)cs2)n1	-109.9*
O=C(Cn1ncc(N2CCOCC2)c(Br)c1=O)c1ccc(Cl)cc1	-110.6*
COc1ccc(-c2ncc(CN3CCN(CCC(C)C)C(CCO)C3)cn2)cc1 (stereo not given)	-111.3*
SMILES	aSyn 5UTR act
O=C(Nc1ccc(F)cc1)c1sc(Cl)nc1-c1ccccc1	-72.9*
Oc1ccc(/C=C/c2ccc3cccc(O)c3n2)cc1Br	-199.9*
O=c1[nH]c(CN2CCN(C/C=C/c3ccccc3)CC2)nc2ccccc12	-71.6*
CC1(C)CC(=O)c2cc(N=C/C(C(=O)c3ccccc3)=C(\O)c3ccccc3)c(=O)oc2C1	-72.3*
O=C(c1cc2ccccc2oc1=O)N(Cc1cccs1)C1CCS(=O)(=O)C1 (stereo not given)	-104.1*
C(=C\c1nccc2c1[nH]c1ccccc12)/c1ccccc1	-84.4*
COc1cccc2oc3cc(C#Cc4ccccn4)ccc3c(=O)c12	-194.5*
CN(C(=O)c1ccc2c(c1)OCO2)C1CCCCC1	-82.0*
CCC(C)c1ccc(NC(=O)N2CCOCC2)cc1 (stereo not given)	-101.6*
CN(C)c1ccc(/C=N/N=C/c2ccccc2O)cc1	-171.1*
CN(C)/C=C/C(=O)c1ccc(-c2ccc(Cl)cc2Cl)o1	-106.2*

Screening data: PubChem, Broad Institute
